Common to all, as to conditions: primary human HUVEC with PBMC; actives raise or lower the signal
Read-out in experiment [1]: Monocyte Chemoattractant Protein-1 (MCP1), CCL2 (gene 6347)
Kind of experiment: BSK_LPS_MCP1: BioMAP Diversity Plus: LPS Assay for Monocyte Chemoattractant Protein-1 (MCP1) Biomarker Activity (AID 2283081).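 As to AC50: secreted MCP-1 protein quantified by ELISA in culture supernatant.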 Put shortly: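 LPS-stimulated HUVEC/PBMC co-culture; chemical, 24 h; MCP-1 by ELISA; bidirectional fit vs DMSO; cytotoxicity via SRB (0.1% stain, 10% TCA fix, 560 nm) in parallel wells.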

The nature of experiment [2]: BSK_LPS_PGE2: BioMAP Diversity Plus: LPS Assay for Prostaglandin E2 (PGE2) Biomarker Activity (AID 2283082).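 As to AC50: secreted prostaglandin E2 measured by ELISA in LPS-stimulated co-culture.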 Put shortly:
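PGE2 release measured by ELISA in an LPS-activated co-culture of human umbilical vein endothelial cells and peripheral blood mononuclear cells, read at 24 h post-dosing. DMSO served as baseline for bidirectional curve fitting.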

Read-out in experiment [3]: Tissue Factor, F3 (gene 2152)
Kind of experiment: BSK_LPS_TissueFactor: BioMAP Diversity Plus: LPS Assay for Tissue Factor Biomarker Activity (AID 2283084). The method in brief: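 In this co-culture system of umbilical vein endothelium with PBMC, stimulated with LPS, cell-surface CD142 is detected by ELISA at 24 h. Endpoint values derive from bidirectional fitting, DMSO serving as baseline.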

Read-out in experiment [4]: Tumor necrosis factor (Homo sapiens) (UniProt P01375)
Kind of experiment: BSK_LPS_TNFa: BioMAP Diversity Plus: LPS Assay for Tumour Necrosis Factor alpha (TNFa) Biomarker Activity (AID 2283085). Put shortly: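 TNFa was quantified by ELISA in LPS-activated co-cultures of human endothelial cells and PBMC, 24 h post-dosing. Both increases and decreases versus DMSO were fitted.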

Read-out in experiment [5]: Vascular cell adhesion molecule 1 (VCAM1), VCAM1 (gene 7412)
Kind of experiment: BSK_LPS_VCAM1: BioMAP Diversity Plus: LPS Assay for Vascular cell adhesion molecule 1 (VCAM1) Biomarker Activity (AID 2283086). Put shortly: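 VCAM-1 quantified by ELISA in an LPS-activated co-culture of human endothelial cells and peripheral blood mononuclear cells, read 24 h post-treatment. Fitted in both directions versus DMSO; parallel SRB staining flags overt cytotoxicity.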

Read-out in experiment [6]: CD38, CD38 (gene 952)
Kind of experiment: BSK_SAg_CD38: BioMAP Diversity Plus: SAg Assay for CD38 Biomarker Activity (AID 2283087). Put shortly:
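CD38 quantified by ELISA (fluorescence) in a superantigen-activated endothelial cell–PBMC co-culture at 24 h post-dose. Activity fitted in both directions relative to DMSO; parallel SRB and Alamar Blue cytotoxicity read-outs.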

Read-out in experiment [7]: CD40, CD40 (gene 958)
Kind of experiment: BSK_SAg_CD40: BioMAP Diversity Plus: SAg Assay for CD40 Biomarker Activity (AID 2283088). Put shortly:
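Fluorescence ELISA read-out of CD40 from umbilical vein endothelium plus peripheral blood mononuclear cells, sampled 24 h after dosing. Values come from bidirectional curve fitting with DMSO as baseline.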

Read-out in experiment [8]: CD69, CD69 (gene 969)
Kind of experiment: BSK_SAg_CD69: BioMAP Diversity Plus: SAg Assay for CD69 Biomarker Activity (AID 2283089).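 As to AC50: cell surface CD69 protein quantified by ELISA with fluorescence detection.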 Put shortly:
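HUVEC co-cultured with PBMC were dosed with chemical, and CD69 was measured by ELISA with fluorescence read-out 24 h later. Bidirectional curve fitting used DMSO as negative control and activity baseline.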

Read-out in experiment [9]: Macrophage colony-stimulating factor (MCSF), CSF1 (gene 1435)
Kind of experiment: BSK_LPS_MCSF: BioMAP Diversity Plus: LPS Assay for Macrophage colony-stimulating factor (MCSF) Biomarker Activity (AID 2283083). The method in brief:
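Compound is added to a human vascular primary co-culture of umbilical vein endothelium and blood mononuclear cells. After 24 h, M-CSF is quantified by ELISA. Signal changes are fitted in both directions against DMSO.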

Structures are written as SMILES. “And” between values parts separate entries of the source, which are not always exact repeats. Equal values may be shown once. The source made the active and inactive calls. The calls were made as follows: active = hit-call score of the fitted dose curve at least 0.9, where 1 is the maximum; inactive = score below 0.9.

Chain of Tumor necrosis factor (Homo sapiens) (P01375 whole entry, looked up): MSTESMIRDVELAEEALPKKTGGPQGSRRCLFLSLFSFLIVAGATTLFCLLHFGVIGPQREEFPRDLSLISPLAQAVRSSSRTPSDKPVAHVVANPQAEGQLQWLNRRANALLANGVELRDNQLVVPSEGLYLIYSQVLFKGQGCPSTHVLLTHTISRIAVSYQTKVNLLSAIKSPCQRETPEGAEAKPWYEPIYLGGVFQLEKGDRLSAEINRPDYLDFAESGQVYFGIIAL

Turning to `BrC1CCC(Br)C(Br)CCC(Br)C(Br)CCC1Br` (centres undefined), the outcome in experiment [1], in experiment [3], in [4] and in experiment [8] was inactive. The AC50 is 3.87 µM (active) in experiment [2], 4.54 µM (active) in [5], 4.57 µM (active) in [6] and 4.59 µM (active) in experiment [7].

As to `Nc1cc([N+](=O)[O-])ccc1Cl`, the outcome in experiment [1], in experiment [2], in experiment [9], in experiment [3], in experiment [4] and in experiment [5] was inactive. The result in experiment [6], in experiment [7] and in [8] was inactive.

For the molecule `CN(CCOc1ccc(CC2SC(=O)NC2=O)cc1)c1ccccn1` (centres undefined), the outcome in [1], in experiment [9], in [4] and in experiment [5] was inactive. In addition, the AC50 in [3] is 24.9 µM (active); in experiment [6], 20 µM (active); in experiment [7], 20 µM (active); in experiment [8] it was 20 µM (active).

Turning to `N#Cc1ccc(CC(=NNC(=O)Nc2ccc(OC(F)(F)F)cc2)c2cccc(C(F)(F)F)c2)cc1`, the outcome in experiment [1], in experiment [3], in [4], in [5], in experiment [6] and in [7] was inactive. The result in experiment [8] was inactive.

For `CNC[C@H](O)c1cccc(O)c1`, the result in [1], in experiment [3], in [4], in [5], in experiment [6] and in experiment [7] was inactive. In addition, the result in [8] was inactive.

For `CCC(=O)OCc1ccccc1`, the result in experiment [1], in experiment [2], in [3], in [4], in experiment [5] and in [6] was inactive. Further, the outcome in experiment [7] and in experiment [8] was inactive.

Consider `CC(=O)OCCC(C)CC(C)(C)C` (centres undefined), for which the result in [1], in [3], in experiment [4], in experiment [5], in [6] and in [7] was inactive. The result in experiment [8] was inactive.

With `CCc1c(C)cc(N)c(CC)c1N`, the outcome in experiment [1], in experiment [3], in [4], in [5], in experiment [6] and in experiment [7] was inactive. For the same molecule, in experiment [8], the result was inactive.

In the case of `Nc1cc([N+](=O)[O-])ccc1O`, the result in experiment [1], in experiment [9], in experiment [3], in [4], in [5] and in [6] was inactive. Moreover, the outcome in experiment [7] and in [8] was inactive. Moreover, the AC50 in [2] is 3.97 µM (active) and 6.28 µM (active).

Regarding `C=C(C)C(=O)O[C@H]1C[C@@H]2CC[C@@]1(C)C2(C)C`, the AC50 in [1] was 31.1 µM (active); in experiment [9], 29.9 µM (active); in experiment [3], 36.8 µM (active); in experiment [5] it was 30.6 µM (active); in experiment [6] it was 33.8 µM (active); in experiment [7], 31.8 µM (active). For the same molecule, in experiment [8], the AC50 is 30.8 µM (active). Also, the outcome in experiment [4] was inactive.

For `CCCCCCCCCCCCCCCCCC(=O)OCC(CC)CCCC` (centres undefined), the result in [1], in experiment [3], in [4], in experiment [5], in experiment [6] and in experiment [7] was inactive. In addition, in experiment [8], the result was inactive.

In the case of `CC1CCC(C(C)CS)CC1S` (centres undefined), the AC50 in experiment [1] was 33.5 µM (active); in experiment [9], 36.4 µM (active); in experiment [3], 30.9 µM (active); in [5], 34.8 µM (active); in experiment [6], 32.8 µM (active); in experiment [7] it was 31.6 µM (active). Also, the AC50 in experiment [8] is 30.8 µM (active). Moreover, the outcome in [2] and in experiment [4] was inactive.

The values are drawn from PubChem BioAssay (EPA / NIEHS).
